Measurements: PubChem BioAssay (Tox21)
Where “and” joins values, the source holds several entries; their conditions need not be identical. Equal entries are not always repeated. Inconclusive results are not listed. Unmarked numbers belong to inactive results. Calls of active or inactive are those of the source. Calls come from the whole dose curve; as a rule, active = well fitted cell-killing curve with a large enough effect in the repeat runs; inconclusive = weak or mixed curves, or effect the other way; inactive = no such curve, though single readings can be large or run the other way.

assay: Caspase-3/7 induction in CHO-K1 cells by small molecules, qHTS cell viability counter screen (AID 1346979); details: CellTiter-Fluor fluorescence, 17 h; series mostly up to 92.4 µM; activity change, negative = cytotoxicity: at the top concentration; note: nearly all actives have a fitted effect of over 35% in size
Source text: National Center for Advancing Translational Sciences [NCATS]
NIH Chemical Genomics Center [NCGC]
U.S. Environmental Protection Agency [EPA]
National Institutes of Environmental Health Sciences [NIEHS]
National Toxicology Program [NTP]
U.S. Food and Drug Administration [FDA]
Apoptosis is a process of programmed cell death and plays a central role in the development of multicellular organisms. It is a highly regulated process and induces cell death by activating caspases, which are the members of cysteine aspartic acid-specific protease (caspase) family. Caspases involved in apoptosis are classified by their mechanism of action as initiator caspases (caspase-2, -8, -9 and -10) and executioner caspases (caspase-3, -6, and -7). Inhibition of apoptosis results in number of cancers, autoimmune diseases, inflammatory diseases and viral infection. To identify small molecule compounds that induce apoptosis, a homogeneous, luminescent Caspase-Glo 3/7 assay was used. Wild type CHO-K1 cells were used to screen Tox21 libraries for identifying caspase-3/7 activity inducers. Also cytotoxicity of the compounds was tested in parallel by measuring the cell viability using CellTiter-Fluor assay system in the same wells.
Tox21 Assay Protocol Summary:
CHO-K1 cells were dispensed at 1,500 per well in 5uL of culture medium into white solid bottom 1536-well plates (Corning Life Sciences, Corning, NY) using a Multidrop Combi (Thermo Scientific, Waltham, MA) dispenser. The assay plates were incubated at 37 C and 5% CO2 for 5hr, and then 23nL of compounds dissolved in DMSO and positive control were transferred using a Pintool station (Wako, San Diego, CA). The assay plates were incubated at 37C and 5% CO2 for 17hr. For cytotoxicity read, after 16hr incubation at 37C, 1uL CellTiter-Fluor reagent (Promega Corporation, Madison, WI) was added to each well of the assay plates using Flying Reagent Dispenser (FRD, Aurora Discovery, San Diego, CA). After 1hr incubation at 37C and 5% CO2, the fluorescence signal was quantified using a ViewLux plate reader (PerkinElmer, Shelton, CT).
% is set by controls: 0 for no effect and ±100 for the full control effect; potency is the fitted concentration of half-maximal effect.

Compound | activity change, negative = cytotoxicity | Potency
C[C@]12C=CC(=O)C=C1CC[C@@H]1[C@@H]2CC[C@@]2(C)[C@H]1CC[C@]2(C)O | 1.87% [at 42.5 µM] | 
C(COCC1CO1)OCC1CO1 (stereo not given) | 0.247% | 
COC[C@@H](NC(C)=O)C(=O)NCc1ccccc1 | 3.25% [at 42.5 µM] | 
O=P(O)(O)CN(CP(=O)(O)O)CP(=O)(O)O |  | inactive
N[C@@H](Cc1ccc(Oc2cc(I)c(O)c(I)c2)c(I)c1)C(=O)O | -1.15% [at 42.5 µM] | 
CC(O)CCl (stereo not given) | 1.89% | 
CCc1ccc(C2CCNCC2)cc1 | 1.23% [at 42.5 µM] | 
C1CN2CCC1CC2 | 13.5% [at 42.5 µM] | 
CCC(CC)(CNC(=O)CCCO)c1cccc(OC)c1 | 6.64% [at 42.5 µM] | 
O=P(O)(O)c1ccccc1 | 5.47% | 
COc1ccc2c(C(=O)c3ccc(Cl)cc3)c(C)n(CC(=O)O)c2c1 | -0.39% [at 42.5 µM] | 
N#CN | -10.8% [at 240 µM] | 
Clc1cc2c(cc1Cl)Oc1cc(Cl)c(Cl)cc1O2 | 8.13% [at 0.349 µM] | 
CN1COCN(Cc2cnc(Cl)s2)/C1=N\[N+](=O)[O-] | 2.17% | 
CC#Cc1cc(C)nc(Nc2ccccc2)n1 | -8.7% | 
CNC(=O)Oc1ccccc1C(C)C | 0.52% | 
CCOC(=O)N(C)N=O | 11.4% | 
O=[N+]([O-])CCO | 1.78% | 
COc1cc(CCN)cc(OC)c1OC | -0.405% | 
CCN(CC)CCOC(=O)C(O)(c1ccccc1)c1ccccc1 | 11.8% [at 42.5 µM] | 

Compound | activity change, negative = cytotoxicity | Potency
BrCC1CO1 (stereo not given) | 7.12% | 
C/C(=N\NC(=O)Nc1cc(F)cc(F)c1)c1ncccc1C(=O)O |  | inactive
CCOC1Oc2ccc(OS(C)(=O)=O)cc2C1(C)C (stereo not given) | -2.81% | 
CC1N=C(N)OC1c1ccccc1 (stereo not given) | -3.08% | 
c1ccc2c(c1)CCNC2 | -1.74% | 
O=C(Cl)C(Cl)(Cl)Cl | 10.3% | 
ClC1=C(Cl)C2(Cl)C(CBr)CC1(Cl)C2(Cl)Cl (stereo not given) | 5.57% [at 42.5 µM] | 
CCOC(=O)NC(C)(C)Cc1ccc(Cl)cc1 | 1.55% [at 42.5 µM] | 
N#CC(Br)(Br)C(N)=O |  | 61.1 µM (active)
CCC(C)C(C)(COC(N)=O)COC(N)=O (stereo not given) | 4.83% [at 42.5 µM] | 
O=C(O)C(Cl)Br (stereo not given) | 9.6% | 
O=c1[nH]c2ccccc2n1C1CCNCC1 | -3.13% [at 42.5 µM] | 
O=C1C2CC=CCC2C(=O)N1SC(Cl)(Cl)Cl (stereo not given) |  | 68.3 µM (active) and 12 µM (active)
COC(=O)c1ccccc1CS(=O)(=O)NC(=O)Nc1nc(OC)cc(OC)n1 | 4.55% | 
C#CCOC(=O)/C=C(C)/C=C/CC(C)CCCC(C)C (stereo not given) | 4.83% | 
CCSC(=O)Cl | 3.35% | 
CCCCCCCC(=O)Cl |  | 49 µM (active)
O=[N+]([O-])c1cccc(CCl)c1 | -0.0329% | 
CCCN1CCC[C@@H]2Cc3[nH]ncc3C[C@H]21 | -0.695% [at 42.5 µM] | 
CC1=C2[C@H]3OC(=O)[C@@H](C)[C@@H]3CC[C@@]2(C)C=CC1=O | 7.87% [at 42.5 µM] | 
